± gives the standard deviation of the averaged measurements.
Each compound was assayed on AEK1 (Tb927.3.2440) (assay: percent reduction in TR-FRET probe signal relative to DMSO control; higher = stronger displacement of ATP-site probe (binding)). Settings: 1 µM; incubation time 1 h.
`Cc1cc([C@@H](C)Nc2ccccc2C(=O)O)c2nc(N3CCOCC3)cc(=O)n2c1` was tested, and the “percent reduction in TR-FRET probe signal” value (shortened to “percent reduction”) was -5.32 ± 14%.
With `Cc1cc(C(=O)NOCCO)c(Nc2ccc(I)cc2F)n(C)c1=O` the “percent reduction” value was 4.03 ± 2.7%.
For `CN1CCC(CNc2ccc3ncc(-c4cccc(OC(F)(F)F)c4)n3n2)CC1` [SGI-1776 free base], the “percent reduction” value was 30 ± 15%.
With `Cc1ccc(C(=O)Nc2cccc(C(F)(F)F)c2)cc1Nc1nc(-c2cccnc2)nc2c1cnn2C` the “percent reduction” value was 1 ± 8.4%.

Reference: the supplement of paper PMC10720658
